Experimental data as given in PubChem BioAssay (Tox21).
Where “and” joins values, the source holds several entries; their conditions need not be identical. Equal values may be shown once. Results filed as inconclusive are left out. Entries that show only a call come without a potency. The source holds several records for some structures; these can differ, active in one and inactive in another. Calls of active or inactive are those of the source. Unless noted, calls follow the shape of the full dose curve.

Legend:
[1] = Nuclear factor erythroid 2-related factor 2/antioxidant responsive element (Nrf2/ARE) small molecule agonists: qHTS cell viability counter screen in human keratinocytes (AID 1919968; active = well fitted curve in the direction sought with a large enough effect in the repeat runs; an effect the other way counts as inactive or inconclusive; also: nearly all actives have a fitted effect of over 55% in size; also: potency is read from the fitted curve at half-maximal effect)
In short: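 Stably transfected HaCaT (KeratinoSens), 1,500/well. Test agents in DMSO were applied for 23 h, 37 C/5% CO2. CellTiter-Fluor was incubated 1 h before the fluorescence read.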

[2] = target: Gonadotropin-releasing hormone receptor (Homo sapiens) (UniProt P30968); assay: Human gonadotropin-releasing hormone receptor (GnRHR) small molecule agonists, calcium flux assay in GnRHR-HEK293 cells (AID 1920063); also: nearly all actives have a fitted effect of over 35% in size
In short: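 Stable human GnRHR HEK293 line. 18 h plating, then calcium dye for 1 h at 37 C. Agonist-mode compound addition from DMSO stocks; fluorescence monitored 3 min.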

[3] = target: KiSS-1 receptor (Homo sapiens) (UniProt Q969F8); assay: Human kisspeptin (KISS1R) small molecule agonists, calcium flux assay in KISS1R-HEK293 cells (AID 1920064; active = well fitted curve in the direction sought with a large enough effect in the repeat runs; an effect the other way counts as inactive or inconclusive)
In short: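 After overnight (18 h) culture at 37 C/5% CO2, human KISS1R-HEK293 cells received calcium dye for 1 h, then test compound; emission at 540 nm (excitation 480 nm) was tracked for 3 min.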

[4] = G protein-coupled receptor (GPCR) small molecule agonists, calcium flux assay: HEK293 wild type cell line counter screen (AID 1920065)
In short: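 Following 18 h incubation at 37 C/5% CO2, plates got calcium dye for 1 h; compounds, ATP or DMSO were then pinned in and fluorescence followed kinetically (480/540 nm).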

[5] = p53 small molecule agonists, cell-based qHTS assay with human liver microsomes (AID 1963577);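 also: p53 response element beta-lactamase reporter cells with liver microsomes plus NADPH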
In short: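 Reporter activation was measured by LiveBLAzer fluorescence intensity in p53RE-bla cells, which had been exposed to compounds for 16 h at 37 C alongside 0.5 mg/mL human liver microsomes and 0.5 mg/mL NADPH (final concentrations).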

[6] = p53 small molecule agonists, cell-based qHTS assay with human liver microsomes: qHTS cell viability counter screen (AID 1963579); also: nearly all actives have a fitted effect of over 45% in size
In short: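 HLM-supplemented (0.5 mg/mL final) and NADPH-supplemented (0.5 mg/mL final) p53RE-bla cultures, 4,000 cells per well, were dosed with compounds in DMSO for 16 h at 37 C; luminescent ATP detection (CellTiter-Glo, 30 min, room temperature) quantified surviving cells.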

[7] = p53 small molecule agonists, cell-based qHTS assay with rat liver microsomes: qHTS cell viability counter screen (AID 1963580); also: nearly all actives have a fitted effect of over 45% in size
In short: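 After the beta-lactamase ratio was read, CellTiter-Glo was added to the same wells and luminescence measured at 30 min; cells had been treated 16 h at 37 C with compounds, rat liver microsomes and NADPH (0.5 mg/mL final each).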

[8] = p53 small molecule agonists, cell-based qHTS assay: qHTS cell viability counter screen (AID 1963581); also: nearly all actives have a fitted effect of over 45% in size
In short: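 qHTS counter screen: 16 h compound exposure at 37 C of p53RE-bla HCT-116 cells (4,000 per well, seeded 5 h prior), cell viability by ATP luminescence.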

[9] = p53 small molecule agonists, cell-based qHTS assay (AID 1963582; active = well fitted activation curve with a large enough effect in the signal ratio in the repeat runs, not every such curve was filed as active; the % refers to the signal ratio)
In short: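 Measured: fluorescence from cleaved LiveBLAzer substrate. System: p53RE-bla cells, 16 h compound treatment at 37 C, 2 h substrate step at room temperature.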

[10] = target: 5-hydroxytryptamine receptor 2A (Homo sapiens) (UniProt P28223); assay: 5-hydroxytryptamine receptor 2A (HTR2A) small molecule antagonists, cell-based qHTS assay (AID 1963586); also: nearly all actives have a fitted effect of over 45% in size
In short: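 CHO cells stably expressing human HTR2A were plated for 18 h at 37 C, then loaded with calcium dye for 1 h. Compounds were preincubated 5 min at room temperature before DOI (4 nM solution) was added. Kinetic fluorescence was read for 3 min.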

[11] = target: Muscarinic acetylcholine receptor M1 (Homo sapiens) (UniProt P11229); assay: Cholinergic receptor muscarinic 1 (CHRM1) small molecule antagonists, cell-based qHTS assay (AID 1963588); also: nearly all actives have a fitted effect of over 40% in size; also: potency is read from the fitted curve at half-maximal effect
In short: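 Compounds were tested at 15 concentrations in three independent runs. Dye-loaded CHRM1-CHO cells were exposed 5 min at room temperature before stimulation by acetylcholine added at 50nM. Intracellular calcium was read kinetically on FDSS for 3 min.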

[12] = target: Muscarinic acetylcholine receptor M1 (Homo sapiens) (UniProt P11229); assay: Cholinergic receptor muscarinic 1 (CHRM1) small molecule agonists, cell-based qHTS assay (AID 1963589); also: nearly all actives have a fitted effect of over 35% in size
In short: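 Kinetic fluorescence (1 s intervals) of calcium-sensitive dye in human M1 CHO cells after compound addition; cells pre-incubated 18 h at 37 C/5% CO2 and dye-loaded 1 h.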

[13] = cAMP Responsive Elements (CRE) small molecule agonists, cell-based qHTS assay (AID 1963590)
In short: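 Test agents in DMSO were incubated 3 h at 37 C/5% CO2 with CRE-bla HEK 293T cells seeded 18 h earlier; LiveBLAzer B/G FRET substrate was added and read after 2 h at room temperature.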

[14] = cAMP Responsive Elements (CRE) small molecule antagonists, cell-based qHTS assay (AID 1963591; active = well fitted inhibition curve with a large enough effect in the signal ratio in the repeat runs, not every such curve was filed as active; the % refers to the signal ratio)
In short: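 Reporter line CRE-bla HEK 293T in dialyzed-FBS DMEM; cells preincubated 18 h, treated 3 h with compound plus NKH477 (0.25 uM final); LiveBLAzer FRET, 2 h RT.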

[15] = target: Beta-2 adrenergic receptor (Homo sapiens) (UniProt P07550); assay: Adrenergic beta2 receptor (ADRB2) small molecule antagonists, cell-based qHTS assay (AID 1963592); also: series mostly up to about 92 µM; nearly all actives have a fitted effect of over 50% in size
In short: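 Assay format: CHO-ADRB2 cells, 18-20hr seeding at 37C/5% CO2, then compound plus 1nM isoproterenol agonist mix for 0.5hr RT. Homogeneous time-resolved fluorescence cAMP detection after 1hr, expressed as 665/615 nm ratio.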

[16] = target: Beta-2 adrenergic receptor (Homo sapiens) (UniProt P07550); assay: Adrenergic beta2 receptor (ADRB2) small molecule agonists, cell-based qHTS assay (AID 1963593);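 also: CHO cells stably overexpressing human ADRB2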
In short: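 CHO cells stably over-expressing ADRB2 were plated overnight at 37C, then dosed with compounds plus a stimulation mix containing 100uM IBMX and 25uM Ro-20-1724 for 0.5hr at room temperature. cAMP was measured by HTRF competition, 1hr.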

[17] = target: D(2) dopamine receptor (Homo sapiens) (UniProt P14416); assay: Dopamine D2 receptor (DRD2) small molecule agonists, cell-based qHTS assay (AID 1963594); also: nearly all actives have a fitted effect of over 35% in size
In short: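 HEK293 cells stably expressing human DRD2, pre-treated with PDE inhibitor Ro20-1724 (0.1 mM final) and compound 10 min at room temperature, then stimulated with NKH477 (200nM […]) for 30 min. cAMP read by HTRF (665/620 nm).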

[18] = target: D(2) dopamine receptor (Homo sapiens) (UniProt P14416); assay: Dopamine D2 receptor (DRD2) small molecule antagonists, cell-based qHTS assay (AID 1963595; active = well fitted inhibition curve with a large enough effect in the signal ratio in the repeat runs, with a control signal flat; the % refers to the signal ratio)
In short: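 HEK293 cells stably expressing DRD2, preincubated with 0.1 mM Ro20-1724 and compounds 10 min, were stimulated with 200 nM NKH477 plus 12 nM quinpirole for 30 min at room temperature; cAMP measured by HTRF (665/620 nm).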

[19] = p53 small molecule agonists, cell-based qHTS assay with rat liver microsomes (AID 1963578)
In short: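 Compound in DMSO added to p53RE-bla cells 5 h post-plating; rat microsomes/NADPH 0.5 mg/mL final; 16 h, 37 C; LiveBLAzer 2 h RT.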

[20] = target: 5-hydroxytryptamine receptor 2A (Homo sapiens) (UniProt P28223); assay: 5-hydroxytryptamine receptor 2A (HTR2A) small molecule agonists, cell-based qHTS assay (AID 1963587); also: nearly all actives have a fitted effect of over 30% in size
In short: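 CHO cells stably expressing human HTR2A, plated 18 h, loaded with calcium dye 1 h at 37 C. Agonist mode: compounds added and intracellular calcium fluorescence recorded kinetically for 2 min at 1 sec intervals.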

Chain of Gonadotropin-releasing hormone receptor (Homo sapiens) (P30968 whole entry, looked up): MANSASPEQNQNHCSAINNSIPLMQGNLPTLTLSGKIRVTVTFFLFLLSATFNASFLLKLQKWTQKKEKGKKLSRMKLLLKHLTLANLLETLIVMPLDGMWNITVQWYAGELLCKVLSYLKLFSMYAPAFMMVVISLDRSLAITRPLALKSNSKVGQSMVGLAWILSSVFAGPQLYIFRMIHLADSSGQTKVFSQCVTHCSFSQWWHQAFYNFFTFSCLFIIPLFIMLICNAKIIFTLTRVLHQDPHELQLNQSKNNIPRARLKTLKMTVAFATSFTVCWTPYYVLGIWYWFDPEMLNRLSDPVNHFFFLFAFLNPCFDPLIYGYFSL
Chain of Muscarinic acetylcholine receptor M1 (Homo sapiens) (P11229 whole entry, looked up): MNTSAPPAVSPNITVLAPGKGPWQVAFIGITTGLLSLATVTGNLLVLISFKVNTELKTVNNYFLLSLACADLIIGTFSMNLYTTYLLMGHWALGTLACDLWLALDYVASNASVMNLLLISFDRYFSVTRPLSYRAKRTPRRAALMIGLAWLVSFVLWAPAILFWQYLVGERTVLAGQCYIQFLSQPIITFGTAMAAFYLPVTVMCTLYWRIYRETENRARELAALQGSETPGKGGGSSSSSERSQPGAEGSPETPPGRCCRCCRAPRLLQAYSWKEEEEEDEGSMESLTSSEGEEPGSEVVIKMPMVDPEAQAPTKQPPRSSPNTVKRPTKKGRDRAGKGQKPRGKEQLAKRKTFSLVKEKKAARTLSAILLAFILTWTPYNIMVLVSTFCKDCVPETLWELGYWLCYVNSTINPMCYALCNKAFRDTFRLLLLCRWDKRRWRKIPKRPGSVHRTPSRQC
Chain of D(2) dopamine receptor (Homo sapiens) (P14416 whole entry, looked up): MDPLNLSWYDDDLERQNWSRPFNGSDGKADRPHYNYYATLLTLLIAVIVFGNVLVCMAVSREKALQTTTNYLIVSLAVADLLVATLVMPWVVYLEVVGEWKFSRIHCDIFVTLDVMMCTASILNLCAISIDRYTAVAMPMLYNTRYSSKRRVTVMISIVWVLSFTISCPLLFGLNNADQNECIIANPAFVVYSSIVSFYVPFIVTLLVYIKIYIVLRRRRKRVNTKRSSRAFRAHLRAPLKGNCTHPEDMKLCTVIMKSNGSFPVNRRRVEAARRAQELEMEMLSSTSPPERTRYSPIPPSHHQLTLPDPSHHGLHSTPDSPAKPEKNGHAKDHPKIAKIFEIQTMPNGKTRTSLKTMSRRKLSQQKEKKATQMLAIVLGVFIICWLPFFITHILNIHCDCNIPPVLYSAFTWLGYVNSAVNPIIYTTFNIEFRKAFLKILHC
Chain of KiSS-1 receptor (Homo sapiens) (Q969F8 whole entry, looked up): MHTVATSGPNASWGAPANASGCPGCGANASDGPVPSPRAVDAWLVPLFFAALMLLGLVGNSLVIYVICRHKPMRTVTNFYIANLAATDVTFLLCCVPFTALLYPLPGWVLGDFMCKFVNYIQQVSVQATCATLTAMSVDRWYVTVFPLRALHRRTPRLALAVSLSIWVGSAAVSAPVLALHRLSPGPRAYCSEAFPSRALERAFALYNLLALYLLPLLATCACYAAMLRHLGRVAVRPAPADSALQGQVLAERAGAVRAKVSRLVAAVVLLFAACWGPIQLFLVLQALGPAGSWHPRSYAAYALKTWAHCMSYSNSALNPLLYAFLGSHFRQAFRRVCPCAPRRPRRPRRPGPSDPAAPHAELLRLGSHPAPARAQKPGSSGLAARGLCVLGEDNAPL
Chain of 5-hydroxytryptamine receptor 2A (Homo sapiens) (P28223 whole entry, looked up): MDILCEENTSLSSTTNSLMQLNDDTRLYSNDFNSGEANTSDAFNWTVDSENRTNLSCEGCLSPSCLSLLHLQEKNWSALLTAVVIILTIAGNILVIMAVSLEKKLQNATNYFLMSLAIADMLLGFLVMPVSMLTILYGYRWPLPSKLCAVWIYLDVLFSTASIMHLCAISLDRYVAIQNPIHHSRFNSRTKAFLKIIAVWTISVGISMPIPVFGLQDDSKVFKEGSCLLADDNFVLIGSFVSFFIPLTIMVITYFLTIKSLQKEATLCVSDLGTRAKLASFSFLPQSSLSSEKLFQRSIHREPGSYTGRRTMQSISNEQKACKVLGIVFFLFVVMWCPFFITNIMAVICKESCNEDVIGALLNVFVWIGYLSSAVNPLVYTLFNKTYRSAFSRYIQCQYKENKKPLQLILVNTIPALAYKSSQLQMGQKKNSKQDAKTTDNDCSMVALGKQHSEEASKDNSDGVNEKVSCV
Chain of Beta-2 adrenergic receptor (Homo sapiens) (P07550 whole entry, looked up): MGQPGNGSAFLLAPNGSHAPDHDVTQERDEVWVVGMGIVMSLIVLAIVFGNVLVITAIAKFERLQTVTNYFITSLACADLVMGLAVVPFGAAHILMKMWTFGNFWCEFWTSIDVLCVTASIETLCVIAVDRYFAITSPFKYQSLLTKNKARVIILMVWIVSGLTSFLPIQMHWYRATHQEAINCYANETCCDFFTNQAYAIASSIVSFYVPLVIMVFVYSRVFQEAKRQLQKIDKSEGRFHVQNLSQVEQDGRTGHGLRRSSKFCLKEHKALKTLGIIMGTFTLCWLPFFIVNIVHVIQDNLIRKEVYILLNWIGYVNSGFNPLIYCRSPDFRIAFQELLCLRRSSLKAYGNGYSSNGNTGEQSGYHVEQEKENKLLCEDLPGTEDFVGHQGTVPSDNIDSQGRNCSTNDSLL

Structure (SMILES) | Potency [1] | Potency [2] | Potency [3] | Potency [4] | Potency [5] | Potency [6] | Potency [7] | Potency [8] | Potency [9] | Potency [10] | Potency [11] | Potency [12] | Potency [13] | Potency [14] | Potency [15] | Potency [16] | Potency [17] | Potency [18] | Potency [19] | Potency [20]
O=[N+]([O-])c1ccc(Oc2ccc([N+](=O)[O-])cc2)cc1 | inactive | inactive | inactive | inactive | inactive | inactive | inactive | inactive | inactive | inactive | inactive | inactive | inactive | inactive | inactive | inactive | inactive | inactive | – | –
O=C(O)CCCCCCCCCCCC(=O)O | 30.1 µM (active) and inactive | inactive | inactive | inactive | inactive | inactive | inactive | inactive | – | inactive | inactive | inactive | – | – | inactive | inactive | inactive | inactive | inactive | inactive
CC(C=O)Cc1ccc(C(C)(C)C)cc1 (stereo not given) | inactive | inactive | inactive | inactive | inactive | inactive | inactive | inactive | inactive | – | inactive | inactive | inactive | inactive | inactive | inactive | inactive | inactive | – | inactive
CCN(CC)CCNC(=O)c1ccc(N)cc1 | inactive | inactive | inactive | inactive | – | inactive | inactive | inactive | – | – | – | – | inactive | inactive | inactive | inactive | inactive | inactive | – | –
COc1cc(C=O)ccc1OC(=O)C(C)C | inactive | inactive | inactive | inactive | inactive | – | inactive | – | – | inactive | inactive | inactive | inactive | – | inactive | inactive | inactive | inactive | – | inactive
COC(=O)OC | inactive | inactive | inactive | inactive | inactive | inactive | inactive | inactive | – | inactive | – | inactive | inactive | inactive | inactive | inactive | inactive | inactive | inactive | inactive
CC(COCC(C)OC(=O)c1ccccc1)OC(=O)c1ccccc1 (stereo not given) | inactive | inactive | inactive | inactive | – | inactive | inactive | inactive | – | inactive | inactive | inactive | inactive | inactive | inactive | inactive | inactive | inactive | – | inactive
Cc1ccc(/C(=C\CN2CCCC2)c2ccccn2)cc1 | inactive | inactive | inactive | inactive | – | – | – | – | inactive | inactive | 1.4 µM (active) and 2.59 µM (active) | inactive | inactive | inactive | inactive | inactive | inactive | inactive | – | inactive
CC(C)(N=C=O)c1cccc(C(C)(C)N=C=O)c1 | inactive | inactive | inactive | inactive | – | inactive | inactive | inactive | – | – | – | inactive | inactive | inactive | inactive | – | inactive | inactive | – | inactive
